The supplement of paper PMC3414501
Counter-ions that a name gives are not always drawn. A number with no mark means an inactive call.

Tests used:
[1] = test system: S. cerevisiae SK1 pCDA2-eGFP (USY613), sporulating; experiment: CDA2-GFP sporulation assay sensitivity score (z-score vs DMSO controls); higher = stronger inhibition of sporulation, active = hit call of the paper;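 also: active if sensitivity score above 5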
[2] = test system: S. cerevisiae NKY1551 his4x/his4B, sporulating; experiment: HIS4 meiotic recombination assay sensitivity score (z-score vs DMSO controls); higher = stronger inhibition of sporulation/recombination, active = hit call of the paper;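 also: active if sensitivity score above 5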
[3] = test system: S. cerevisiae AD1-9 (efflux-pump deficient), vegetative growth in YPD; experiment: growth sensitivity score (doubling time z-score vs DMSO controls); higher = slower growth, strongly negative scores also mark growth inhibition (complete suppression), active = hit call of the paper
Outline: (§1)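 Rich medium in microtiter plates was seeded with Saccharomyces cerevisiae strains BY4741 and AD1-9 at an OD600 of 0.065, and compounds were added as a 1:100 dilution of DMSO stock. A Tecan GENios reader recorded optical density every 15 min for 24 hours, with eight solvent-only wells in each experiment. Average doubling time was the time to reach a set generation point divided by generation number. The growth sensitivity score was the compound mean minus the solvent-only mean, divided by the solvent-only standard deviation.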

[4] = test system: S. cerevisiae BY4741 (wild-type), vegetative growth in YPD; experiment: as above
Outline: as §1

Compound | CDA2-GFP sporulation assay sensitivity score [1] | HIS4 meiotic recombination assay sensitivity score [2] | growth sensitivity score [3] | growth sensitivity score [4]
CCCc1c(OCCCCc2nnn[nH]2)ccc(C(C)=O)c1O (stock concentration (mM, diluted 1:100): 10) | -1.99 | -2.23 | 5.49 (active) | 1.14
Oc1ccc(C2CNCCc3c2cc(O)c(O)c3Cl)cc1 (stereo not given) [Fenoldopam mesylate] (stock concentration (mM, diluted 1:100): 7.7) | -0.81 | -0.24 | -1.09 | -0.74
CCC(=O)NS(=O)(=O)c1ccc(-c2c(-c3ccccc3)noc2C)cc1 [Parecoxib] (stock concentration (mM, diluted 1:100): 9.8) | 5.02 | 0.05 | 0.73 | -0.35
CC(N/C(=N\C#N)Nc1ccncc1)C(C)(C)C (stereo not given) [Pinacidil monohydrate] (stock concentration (mM, diluted 1:100): 10) | 1.62 | -1.38 | -0.96 | 1.52
NC[C@H]1CC[C@H](C(=O)Oc2ccc(CCC(=O)O)cc2)CC1 [Cetraxate hydrochloride] (stock concentration (mM, diluted 1:100): 9) | -0.06 | -0.39 | -0.24 | 1.25
